Assay results: PubChem BioAssay (NCI)
Where “and” joins values, the source holds several entries; their conditions need not be identical. Equal values may be shown once. About 79,000 compounds went through this panel and 15% of them were active in at least one assay; those are over-represented in the sample as a whole. Rule as the data show it: active = growth inhibition above about 70%; inactive = the rest.

Legend:
[1] = NCI Yeast Anticancer Drug Screen. Data for the rad50 strain (AID 155);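 also: 0% = growth of vehicle-only cultures of the same strain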; conditions: S. cerevisiae rad50 strain growth inhibition; at 50.0 µM; active compounds read high
Procedure, shortened: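 Compounds were tested on a yeast strain with an engineered DNA damage repair alteration; the reported value is growth inhibition normalised to vehicle treatment.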

[2] = NCI Yeast Anticancer Drug Screen. Data for the mec2-1 strain (AID 157); conditions: S. cerevisiae mec2-1 strain, at 50.0 µM, active compounds read high
Procedure, shortened: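 Strain: mec2-1 (DNA repair/cell cycle alteration). Compound exposure, then growth measured; inhibition expressed relative to vehicle.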

[3] = NCI Yeast Anticancer Drug Screen. Data for the sgs1 mgt1 strain (AID 161);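 also: 0% = growth of cultures given vehicle only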; conditions: S. cerevisiae sgs1 mgt1 strain, at 50.0 µM, active compounds read high
Procedure, shortened: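 Read-out: growth inhibition vs vehicle controls. Cells: mutant yeast strain deficient in DNA damage repair.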

[4] = NCI Yeast Anticancer Drug Screen. Data for the cln2 rad14 strain (AID 165);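 also: 0% = growth equal to vehicle treated cultures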; conditions: S. cerevisiae cln2 rad14 strain, at 50.0 µM, active compounds read high
Procedure, shortened: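 Compounds are applied to the cln2 rad14 yeast strain, and growth is then compared with that of vehicle-treated cultures to give inhibition.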

[5] = NCI Yeast Anticancer Drug Screen. Data for the bub3 strain (AID 167); conditions: S. cerevisiae bub3 mutant strain, at 50.0 µM, active compounds read high
Procedure, shortened: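 Growth of a checkpoint-deficient yeast mutant is measured after compound exposure. Values represent inhibition relative to vehicle.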

[6] = NCI Yeast Anticancer Drug Screen. Data for the mlh1 rad18 strain (AID 175); conditions: S. cerevisiae mlh1 rad18 strain growth inhibition; at 50.0 µM; active compounds read high
Procedure, shortened: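 Read-out is yeast growth inhibition, calculated against vehicle-only controls. The compound was applied to a strain engineered with DNA damage repair alterations.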

Measured: growth inhibition

COC1OC2COC(c3ccccc3)OC2C(OC(C)=O)C1OC(C)=O (stereo unspecified)
inactive: [1] 15.4% and 5.85% | [2] 10.2% and 6.9% | [3] 2.1% and 4.05% | [4] 2.4% and 2.9% | [5] 38.8% and 10% | [6] 19.9% and -14.9%

O=C(O)CC(O)C(=O)O (stereo unspecified)
inactive: [1] -2.95% and 0.45% | [2] -20.2% and 3.55% | [3] -39.1% and -1.05% | [4] -19.6% and 3.85% | [5] 5.25% and -2.85% | [6] -43% and -1.2%

N#CC1OC1c1cccc[n+]1[O-] (stereo unspecified)
inactive: [1] 9.05% and 4.6% | [2] -7.8% and -3.3% | [3] 0.85% and -8.7% | [4] -45.9% and -29.5% | [5] -11.7% and -13.9% | [6] -3.15% and 8.5%

OCC1OC(n2cnc3cncnc32)C(O)C1O (stereo unspecified)
inactive: [1] 12.4% and 3.3% | [2] -40% and 24.9% | [3] 13.4% and 23.4% | [4] 12.3% and -35.8% | [5] -3.65% and 22.6% | [6] 2.15% and 29.9%

NC(N)=N/N=C(/C=N/N=C(N)N)C(O)C(O)CO (stereo unspecified)
inactive: [1] -11% and -10.4% | [2] -1.95% and -8.1% | [3] -7.6% and 3.3% | [4] -39.3% and -17.4% | [5] -18.1% and -13.7% | [6] -20.4% and -19.9%

C/C(=N\NS(C)(=O)=O)C(C)(C)C
inactive: [1] -5.05% and 16.1% | [2] -0.2% and 11.1% | [3] 2.35% and 21.3% | [4] -5.35% and 6.5% | [5] -35.5% and -20.8% | [6] -13% and 17.8%

CC(N)(CCO)C(=O)O (stereo unspecified)
inactive: [1] 1.25% and -1.8% | [2] 11.9% and -3% | [3] -5.95% and -19.4% | [4] 1.4% and -18% | [5] -5.5% and 8.75% | [6] 3.95% and 7.2%

OC1C(O)C2(c3ccccc3)OC1(c1ccccc1)c1ccccc12 (stereo unspecified)
inactive: [1] 13.2% and 7.35% | [2] -5.9% and -2.35% | [3] -5.8% and -5.6% | [4] 4.35% and 2% | [5] -0.25% and -1% | [6] -13.5% and -9.9%

CC(=O)c1c(-c2ccc(Cl)cc2)c(C#N)c(=S)n(C2OC(CO)C(O)C(O)C2O)c1-c1ccccc1 (stereo unspecified)
inactive: [1] 5.1% and 4.5% | [2] 1.95% and 6.1% | [3] 28.1% and 34.5% | [4] 33.1% and -7.6% | [5] -2.95% and 39.5% | [6] 56.6% and 15.9%

CCCCCC(Br)C(Br)CC(Br)C(Br)CCCCCCCC(=O)c1ccc2ccccc2c1O (stereo unspecified)
inactive: [1] 2.8% and 22.1% | [2] -2.05% and 0.5% | [3] 10.4% and 2.9% | [4] 8.05% and -2.25% | [5] -18.3% and 5.9% | [6] -3.1% and 7.15%

C/C(=N\NC(N)=O)c1ccc(Cl)cc1
inactive: [1] 27.9% and 9.05% | [2] 10.8% and -3.65% | [3] 2% and -6.25% | [4] 9.6% and -8.65% | [5] -4.15% and 6% | [6] 7.3% and 10.7%

O=[N+]([O-])c1ccc(S(=O)(=O)Cl)cc1
inactive: [1] 53.2% and 20.5% | [2] -3.75% and 6.75% | [3] 30.9% and 44.5% | [4] 35.8% and 23.1% | [5] 28.1% and 6.15% | [6] 52% and 52.5%

O=C(O)c1cc2ccccc2c(=O)[nH]1
inactive: [1] -2.25% and 29.4% | [2] 4.55% and 10.8% | [3] -6.9% and 21.9% | [4] 0.8% and 12.2% | [5] 0.9% and 4.45% | [6] 2.4% and -6.55%

COc1ccc(C2c3cc(OC)c(OC)cc3CC(C(=O)O)C2C(=O)N(C)C)cc1OC (stereo unspecified)
inactive: [1] -2.05% and -30.2% | [2] 8% and -4.6% | [3] 35.3% and -0.15% | [4] 26.6% and 10.1% | [5] 4.7% and -4% | [6] 13.1% and 1.9%

[B]C(=O)NC(CC(C)C)C(=O)NC1c2ccsc2C(=O)C1O (stereo unspecified) (tested in a mixture with another compound)
inactive: [1] 3.05% and 4.2% | [2] 18.6% and 22.4% | [3] 12.1% and 2.9% | [4] 2.9% and 16.6% | [5] 32.3% and 33.1% | [6] -16.1% and -21.4%

N#CC(C#N)=CN1CCOCC1
inactive: [1] -0.6% and 8.35% | [2] -24.1% and 8.95% | [3] 1.75% and -7.75% | [4] -22.5% and 10.4% | [5] -0.6% and -0.55% | [6] 4.1% and -12.9%

NCC1CCC(CN)CC1 (stereo unspecified)
inactive: [1] -23.9% and -37.9% | [2] -40.7% and -33.4% | [3] -17.6% and -24.7% | [4] -5.15% and 12.1% | [5] -28.9% and -25.8% | [6] -19.9% and -7.3%

CCCCN(CCCC)CCCN
inactive: [1] 13.2% and 9.35% | [2] -1.45% and -6.9% | [3] -18.9% and -5.35% | [4] -11.6% and 9.8% | [5] 6.5% and -3.15% | [6] -9% and 11.7%

O=C(CC(=O)Nc1ccccc1)Nc1ccccc1
inactive: [1] -3.55% and 32.1% | [2] -21% and 0.2% | [3] -5.95% and 23.4% | [4] 8.5% and 5.5% | [5] -28.6% and -1.65% | [6] -5.55% and 20.8%

CC(=O)OCC1OC(n2c(-c3ccccc3)cc(-c3ccccc3)c(C#N)c2=O)C(OC(C)=O)C(OC(C)=O)C1OC(C)=O (stereo unspecified)
inactive: [1] -14.3% and -1.45% | [2] -3.7% and 6.6% | [3] 1.8% and 3.45% | [4] 23.6% and 0.7% | [5] 5.4% and 3.9% | [6] 16% and -2.25%

O=C(O)/C=C/C=C/C(=O)O
inactive: [1] -5.1% and 14.2% | [2] -4.45% and -10.2% | [3] -3.8% and -1.95% | [4] 7.8% and -17.9% | [5] -0.8% and -14.6% | [6] -10.6% and 2.75%
